Measurements taken from PubChem BioAssay (Tox21).
Inconclusive results are not listed. Calls of active or inactive are those of the source. Unless noted, calls come from the whole dose curve; as a rule, active = well fitted curve in the direction sought with a large enough effect in the repeat runs; inconclusive = weak or mixed curves; inactive = no such curve, though single readings can be large; an effect the other way counts as inactive or inconclusive.

What was measured:
[1] = qHTS assay for small molecules that induce genotoxicity in human embryonic kidney cells expressing luciferase-tagged ATAD5 (AID 651632); note: nearly all actives have a fitted effect of over 15% in size
Summary of the method: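 Quantitative HTS in HEK293T expressing luciferase-tagged ATAD5, whose levels rise upon DNA damage. Exposure ran 16 hr at 37C and 5% CO2, with luminescence read 30 min after Amplite addition at room temperature.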

[2] = qHTS assay for small molecule agonists of the p53 signaling pathway - cell viability (AID 651633; calls by dose curve;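 note: p53RE-bla HCT reporter cells with a stable beta-lactamase p53 reporter; series mostly up to about 83 µM; nearly all actives have a fitted effect of over 30% in size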)
Summary of the method: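 p53RE-bla cells were treated with compound for 16 hours at 37 C. Cytotoxicity was then measured as CellTiter-Glo luminescence after 30 min at room temperature.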

[3] = qHTS assay for small molecules that induce genotoxicity in human embryonic kidney cells expressing luciferase-tagged ATAD5 - cell viability (AID 651634; calls by dose curve; note: nearly all actives have a fitted effect of over 25% in size)
Summary of the method: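 After 15.5 hr incubation with compound at 37C, 5% CO2, HEK293T ATAD5-luciferase cells received CellTiter-Fluor reagent; fluorescence intensity was quantified following 30 min at 37C.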

[4] = qHTS assay for small molecule disruptors of the mitochondrial membrane potential - cell viability (AID 720634; calls by dose curve;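 note: human HepG2 liver cancer cells; series mostly up to about 83 µM; nearly all actives have a fitted effect of over 20% in size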)
Summary of the method: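 ATP-based luminescent viability readout (CellTiter-Glo, 30 min, room temperature) in HepG2 cells multiplexed with the m-MPI membrane potential dye; compound exposure lasted 1 hr at 37 C.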

[5] = qHTS assay for small molecule disruptors of the mitochondrial membrane potential (AID 720635); note: potency is the fitted concentration of half-maximal effect
Summary of the method: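 HepG2 cells exposed to compound 1 hr at 37C, then Mito-MPS dye 30 min. Ratio read of aggregate (540/590 nm) versus monomer (490/535 nm) fluorescence.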

[6] = qHTS assay to test for compound auto fluorescence at 590 nm (red) in HepG2 cells (AID 720674)
Summary of the method: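 Fluorescence at 590 nm emission following 540 nm excitation was recorded from HepG2 wells one hour after compound transfer, with DMSO-only wells as vehicle and Rose Bengal sodium equivalency as the scale.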

[7] = qHTS assay to test for compound auto fluorescence at 535 nm (green) in HepG2 cells (AID 720675)
[8] = qHTS assay to test for compound auto fluorescence at 460 nm (blue) in HEK293 cells (AID 720678)
Summary of the method: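 After cell attachment (4-5 hr, 37C), compounds were pinned onto HEK293 monolayers in 10% dialyzed FBS medium. The blue channel (405/460 nm) was read following overnight culture. Equivalency was calculated against triamterene.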

[9] = qHTS assay to test for compound auto fluorescence at 590 nm (red) in HEK293 cells (AID 720679)
Summary of the method: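 Plates of HEK293 cells (10% dialyzed FBS) are treated with 23 nL compound or DMSO vehicle after a 4-5 hr attachment period, incubated overnight at 37C, and read for red fluorescence at 540/590nm.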

[10] = qHTS assay to test for compound auto fluorescence at 535 nm (green) in HEK293 cells (AID 720680)
[11] = qHTS assay to test for compound auto fluorescence at 460 nm (blue) in HEK293 cell free culture (AID 720681)
Summary of the method: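 Compounds were added to cell-free DMEM with 10% FBS and fluorescence read directly. The blue channel used 405 nm excitation and 460 nm emission, with triamterene as the reference fluorophore.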

[12] = qHTS assay to test for compound auto fluorescence at 535 nm (green) in HEK293 cell free culture (AID 720682)
Summary of the method: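 Intrinsic compound fluorescence is measured in culture medium containing 10% FBS, with excitation at 485 nm and detection at 535 nm, referenced to fluorescein.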

[13] = qHTS assay to test for compound auto fluorescence at 590 nm (red) in HEK293 cell free culture (AID 720683)
Summary of the method: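 Cell-free wells of DMEM with 10% FBS received compound, and intrinsic fluorescence was read at excitation/emission 540/590 nm. Values expressed as equivalence to Rose Bengal sodium.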

[14] = qHTS assay to test for compound auto fluorescence at 590 nm (red) in HepG2 cell free culture (AID 720684)
Summary of the method: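 Auto fluorescence equivalency versus Rose Bengal sodium, red channel Ex/Em 540/590 nm; compounds in cell-free MEM/10% FBS; DMSO vehicle control.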

[15] = qHTS assay to test for compound auto fluorescence at 535 nm (green) in HepG2 cell free culture (AID 720686)
[16] = qHTS assay to test for compound auto fluorescence at 460 nm (blue) in HepG2 cells (AID 720687)
Summary of the method: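 HepG2 cells in MEM with 10% FBS, attached overnight at 37 C, were exposed to compound or DMSO for 1 hr at 37 C, 5% CO2. Blue fluorescence was read at 405/460 nm, with triamterene as reference fluorophore.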

[17] = target: Glucocorticoid receptor (Homo sapiens) (UniProt P04150); assay: qHTS assay to identify small molecule agonists of the glucocorticoid receptor (GR) signaling pathway (AID 720691; active = well fitted activation curve with a large enough effect in the signal ratio in the repeat runs, not every such curve was filed as active; the % refers to the signal ratio)
Summary of the method: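 Cells: GR-bla HeLa, endogenous GR with stably integrated GRE-beta-lactamase reporter. Treatment 18 h, 37 C, compounds delivered in DMSO. Detection via LiveBLAzer B/G FRET substrate, 2 h RT, fluorescence intensity.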

[18] = qHTS assay for small molecule agonists of the p53 signaling pathway (AID 651631; calls by dose curve; note: nearly all actives have a fitted effect of over 15% in size)
Summary of the method: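 Fluorescence intensity from cleaved LiveBLAzer B/G substrate (2 h, room temperature) served as the signal. Beforehand, HCT-116 reporter cells bearing p53 response elements were treated 16 h at 37 °C with DMSO-dissolved compounds.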

[19] = qHTS assay to test for compound auto fluorescence at 460 nm (blue) in HepG2 cell free culture (AID 720685)
Summary of the method: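 Cell-free plates of MEM plus 10% FBS received 23 nL compound or DMSO vehicle; blue-channel (405/460 nm) intensity scored against triamterene as reference fluorophore.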

[20] = target: Glucocorticoid receptor (Homo sapiens) (UniProt P04150); assay: qHTS assay to identify small molecule antagonists of the glucocorticoid receptor (GR) signaling pathway (AID 720692; active = well fitted inhibition curve with a large enough effect in the signal ratio in the repeat runs, not every such curve was filed as active; the % refers to the signal ratio)
Summary of the method: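 Quantitative HTS in antagonist format: HeLa cells expressing endogenous GR and a stably integrated GRE-bla reporter, stimulated with 5 nM dexamethasone (final) alongside test compounds for 18 h.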

Measured: Potency

Chain of Glucocorticoid receptor (Homo sapiens) (P04150 whole entry, looked up): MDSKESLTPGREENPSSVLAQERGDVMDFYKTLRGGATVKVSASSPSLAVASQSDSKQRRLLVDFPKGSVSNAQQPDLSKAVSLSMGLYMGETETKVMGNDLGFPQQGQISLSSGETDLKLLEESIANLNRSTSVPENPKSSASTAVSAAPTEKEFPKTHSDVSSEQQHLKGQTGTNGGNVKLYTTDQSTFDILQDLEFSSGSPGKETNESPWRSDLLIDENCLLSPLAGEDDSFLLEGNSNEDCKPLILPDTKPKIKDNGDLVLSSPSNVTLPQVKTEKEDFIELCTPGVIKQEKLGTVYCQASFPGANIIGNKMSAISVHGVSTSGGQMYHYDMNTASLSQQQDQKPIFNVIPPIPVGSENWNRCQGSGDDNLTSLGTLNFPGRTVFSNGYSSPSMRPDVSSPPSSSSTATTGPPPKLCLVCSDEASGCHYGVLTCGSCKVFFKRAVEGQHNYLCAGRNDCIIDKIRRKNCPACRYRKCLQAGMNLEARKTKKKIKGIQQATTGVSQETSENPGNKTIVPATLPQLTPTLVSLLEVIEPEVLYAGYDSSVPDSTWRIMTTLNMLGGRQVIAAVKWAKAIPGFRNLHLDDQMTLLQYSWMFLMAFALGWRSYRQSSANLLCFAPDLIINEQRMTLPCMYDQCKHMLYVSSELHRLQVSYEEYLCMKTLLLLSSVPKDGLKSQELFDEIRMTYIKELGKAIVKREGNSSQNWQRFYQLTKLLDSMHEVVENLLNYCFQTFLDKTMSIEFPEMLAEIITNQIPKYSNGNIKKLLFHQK

c1ccc(CCCc2ccncc2)cc1
active: [5] 10.9 µM
not listed: [18] | [19] | [20]
inactive: all other assays above

O=C(O)CCS
not listed: [4] | [5] | [10] | [15] | [17] | [20]
inactive: all other assays above

C/C(C=O)=C\c1ccccc1
not listed: [15] | [17] | [18] | [20]
inactive: all other assays above

O=C(O)CCC(=O)OC[C@@H](NC(=O)C(Cl)Cl)[C@H](O)c1ccc([N+](=O)[O-])cc1
not listed: [1] | [10] | [17]
inactive: all other assays above

C=CC(=O)O
not listed: [5] | [6] | [7]
inactive: all other assays above

O=C(c1ccccc1)c1ccc(O)cc1
active: [5] 27.6 µM
not listed: [18]
inactive: all other assays above

CC(C)(C)C1(CCc2ccc(Cl)cc2)CO1 (centres undefined)
active: [5] 19.3 µM
not listed: [15] | [17] | [18] | [20]
inactive: all other assays above

COc1ccc(-c2cc(=S)ss2)cc1
active: [5] 2.11 µM
not listed: [1] | [20]
inactive: all other assays above
